According to PubChem BioAssay (EPA / NIEHS):
Records with an inconclusive call do not appear. The source made the active and inactive calls. How the source made its calls, unless noted: active means hit-call score of the fitted dose curve at least 0.9, where 1 is the maximum; inactive means score below 0.9.

Columns and labels:
[1] = molecular target: Paired box protein Pax-6 (Homo sapiens) (UniProt P26367); assay: ATG_Pax6_CIS: Attagene CIS-FACTORIAL HepG2 Assay for human Paired Box 6 (PAX6) (AID 2282956); settings: HepG2 CIS-FACTORIAL PAX6 reporter transcription, RNA readout; actives raise or lower the signal
How it was run: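 Readout: reporter transcript fluorescence after RT-PCR and capillary electrophoresis. Cells: HepG2, transiently transfected with cis-regulated MRTUs. Exposure 24 h. Gain or loss of signal fitted bidirectionally relative to DMSO.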

[2] = ATG_PXRE_CIS: Attagene CIS-FACTORIAL HepG2 Assay for human Pregnane X Receptor Element (PXRE) (AID 2282957); settings: HepG2 Attagene CIS-FACTORIAL PXRE reporter, mRNA; actives raise or lower the signal
How it was run: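 Endogenous transcription factor activity in HepG2 was gauged through induction of reporter mRNA driven by a cis-regulating promoter element, sampled 24 h post-treatment. Activity was fitted in both directions against DMSO negative control.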

[3] = ATG_Sox_CIS: Attagene CIS-FACTORIAL HepG2 Assay for human SRY-box transcription factor (SOX) (AID 2282960); settings: HepG2 Attagene cis-factorial SOX reporter, mRNA; actives raise or lower the signal
How it was run: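 HepG2 cells transiently transfected with multiple cis-regulated reporter units, then dosed for 24 h. Reporter mRNA quantified by RT-PCR, fluorescent labelling, HpaI digestion and capillary electrophoresis; bidirectional fit versus DMSO.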

[4] = molecular target: Transcription factor Sp1 (Homo sapiens) (UniProt P08047); assay: ATG_Sp1_CIS: Attagene CIS-FACTORIAL HepG2 Assay for human Specificity Protein 1 (Sp1) (AID 2282961); settings: HepG2 Sp1 cis-reporter transcription, actives raise or lower the signal
How it was run: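 HepG2 cells transiently transfected with multiplexed cis-regulated reporter constructs, chemical exposure 24 h. Reporter mRNA quantified by RT-PCR with capillary electrophoresis; bidirectional fit relative to DMSO.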

[5] = ATG_SREBP_CIS: Attagene CIS-FACTORIAL HepG2 Assay for human Sterol Regulatory Element Binding (SREBP) (AID 2282962); settings: HepG2 Attagene cis-factorial SREBP reporter, mRNA; actives raise or lower the signal
How it was run: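 Readout: fluorescent reporter-transcript peaks resolved by capillary electrophoresis after RT-PCR. Cells were human HepG2 carrying transfected cis-promoter reporter constructs, dosed for 24 h. Gain or loss of signal was fitted against DMSO controls.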

[6] = molecular target: Signal transducer and activator of transcription 3 (Homo sapiens) (UniProt P40763); assay: ATG_STAT3_CIS: Attagene CIS-FACTORIAL HepG2 Assay for human Signal Transducer and Activator of Transcription 3 (STAT3) (AID 2282963); settings: HepG2, Attagene cis-factorial STAT3 reporter transcription; actives raise or lower the signal
How it was run: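 Cis-factorial format: endogenous transcription factors in HepG2 drive transfected reporter units. After 24 h treatment, reporter RNA was reverse-transcribed, amplified, FAM-labelled and HpaI-digested before CE analysis; activity scored in both directions against DMSO.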

[7] = ATG_TA_CIS: Attagene CIS-FACTORIAL HepG2 Assay for human TA Basal Promoter (AID 2282964); settings: HepG2 Attagene CIS-factorial TA basal promoter reporter; actives raise or lower the signal
How it was run: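 Background internal-marker endpoint from a 52-component HepG2 cis-reporter panel. Cells treated 24 h; reporter transcripts quantified via RT-PCR and CE fluorescence against DMSO baseline.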

[8] = ATG_TCF_b_cat_CIS: Attagene CIS-FACTORIAL HepG2 Assay for human T-Cell-Factor with beta-catenin (TCF/b-cat) (AID 2282965); settings: HepG2 TCF/beta-catenin cis-reporter transcription, actives raise or lower the signal
How it was run: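 Endogenous transcription factor activity is captured through cis-promoter reporter constructs transiently introduced into human HepG2 liver cells. Induced reporter mRNA is measured after 24 h and fitted bidirectionally relative to DMSO.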

[9] = ATG_TAL_CIS: Attagene CIS-FACTORIAL HepG2 Assay for human TAL Basal Promoter (AID 2282966); settings: HepG2 Attagene cis-factorial TAL promoter reporter; actives raise or lower the signal;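 further: background control endpoint measuring basal TAL promoter reporter mRNA not a specific factor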
How it was run: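 Endogenous transcription-factor activity is sensed in HepG2 cells through transfected cis-promoter reporter constructs. After 24 h dosing, reporter transcripts are quantified by RT-PCR and capillary electrophoresis. Gain or loss of signal is fitted relative to DMSO.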

[10] = ATG_TGFb_CIS: Attagene CIS-FACTORIAL HepG2 Assay for human Transforming Growth Factor (TGF) (AID 2282967); settings: HepG2 Attagene CIS TGFb reporter, mRNA transcription; actives raise or lower the signal
How it was run: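 Liver HepG2 line, cis-factorial reporter panel, 24 h dosing. Quantitation: RT-PCR products labeled with 6-FAM, cut with HpaI, resolved by capillary electrophoresis; DMSO-referenced bidirectional analysis.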

[11] = molecular target: Nuclear receptor subfamily 1 group I member 3 (Homo sapiens) (UniProt Q14994); assay: ATG_CAR_TRANS: Attagene TRANS-FACTORIAL HepG2 Assay for human Constitutive Androstane Receptor (CAR) (AID 2282969; active means hit-call score of the fitted dose curve at least 0.9, where 1 is the maximum;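 further: activators raise reporter mRNA above DMSO so AC50 marks induction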); settings: HepG2 Attagene TRANS-FACTORIAL CAR reporter
How it was run: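 Signal is reporter mRNA induction relative to DMSO, measured 24 h after dosing by RT-PCR with fluorescent primer extension and capillary electrophoresis. Human HepG2 liver cells carried transiently transfected chimeric NR-Gal4/GAL4-UAS reporter constructs.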

[12] = molecular target: X-box-binding protein 1 (Homo sapiens) (UniProt P17861); assay: ATG_Xbp1_CIS: Attagene CIS-FACTORIAL HepG2 Assay for human X-box Binding Protein 1 (XBP1) (AID 2282972); settings: HepG2 XBP1 cis-element reporter, Attagene multiplex; actives raise or lower the signal
How it was run: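 Read-out: fluorescent reporter mRNA fragments resolved by capillary electrophoresis after RT-PCR. Human HepG2 liver cells carried transfected cis-promoter reporter units and were exposed to chemicals for 24 hours. Gain or loss of signal fitted relative to DMSO baseline.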

[13] = ATG_M_19_TRANS: Attagene TRANS-FACTORIAL HepG2 Assay for M19 Transcription Factor (Internal Marker) (AID 2282974; active means hit-call score of the fitted dose curve at least 0.9, where 1 is the maximum); settings: HepG2 Attagene TRANS-FACTORIAL M19 internal marker reporter
How it was run: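 HepG2 transiently transfected with GAL4-UAS multiplex reporter constructs, exposed 24 h; reporter RNA quantified by RT-PCR, 6-FAM labeling, HpaI digestion and capillary electrophoresis; internal background marker fitted upward versus DMSO.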

[14] = ATG_GAL4_TRANS: Attagene TRANS-FACTORIAL HepG2 Assay for GAL4 (Internal Marker) (AID 2282976; active means hit-call score of the fitted dose curve at least 0.9, where 1 is the maximum); settings: HepG2 Attagene TRANS GAL4 internal marker reporter
How it was run: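 Fluorescence from capillary electrophoresis of labelled RT-PCR products quantifies reporter mRNA induction after 24 h dosing of HepG2 cells carrying transfected GAL4-UAS reporter transcription units. Vehicle DMSO serves as baseline.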

[15] = molecular target: Estrogen-related receptor gamma (Homo sapiens) (UniProt P62508); assay: ATG_ERRg_TRANS: Attagene TRANS-FACTORIAL HepG2 Assay for human Estrogen-Related Receptor gamma (ERRg) (AID 2282977; active means hit-call score of the fitted dose curve at least 0.9, where 1 is the maximum;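 further: hits increase reporter signal over DMSO so potencies reflect activators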); settings: HepG2 Attagene TRANS reporter, ERRg transactivation
How it was run: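 Exogenous NR-Gal4 chimera activity was assessed in HepG2 cells bearing transfected GAL4-UAS reporters. After 24 h dosing, total RNA underwent RT-PCR, fluorescent primer extension and HpaI digestion before capillary electrophoresis, with gain of signal scored against DMSO.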

[16] = ATG_RORE_CIS: Attagene CIS-FACTORIAL HepG2 Assay for human RAR-related Orphan Receptor Element (RORE) (AID 2282959); settings: HepG2 Attagene cis-factorial RORE reporter, mRNA; actives raise or lower the signal
How it was run: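 HepG2 cells carrying transiently transfected cis-regulated reporter units; RORE-driven reporter mRNA quantified 24 h post-dosing by RT-PCR, 6-FAM primer extension, HpaI digestion and capillary electrophoresis. Bidirectional fit versus DMSO.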

[17] = ATG_VDRE_CIS: Attagene CIS-FACTORIAL HepG2 Assay for human Vitamin D Receptor Element (VDRE) (AID 2282968); settings: HepG2 VDRE cis-reporter transcription, actives raise or lower the signal
How it was run: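 Measures endogenous factor activity through cis-element-driven reporter transcripts in transiently transfected HepG2. Cells are treated 24 h; reporter mRNA is quantified by RT-PCR and capillary electrophoresis; fitting is bidirectional.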

[18] = molecular target: Steroid hormone receptor ERR1 (Homo sapiens) (UniProt P11474); assay: ATG_ERRa_TRANS: Attagene TRANS-FACTORIAL HepG2 Assay for human Estrogen-Related Receptor alpha (ERRa) (AID 2282971; active means hit-call score of the fitted dose curve at least 0.9, where 1 is the maximum); settings: HepG2 Attagene TRANS reporter, ERRa transactivation
How it was run: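 HepG2 cells were transiently transfected with multiple GAL4-UAS reporter units, then dosed with compound for 24 h. Total RNA was reverse-transcribed, reporter cDNA PCR-amplified and fluorescently labelled, and fragments resolved by capillary electrophoresis; induction was compared with DMSO.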

[19] = ATG_PPRE_CIS: Attagene CIS-FACTORIAL HepG2 Assay for human Peroxisome Proliferator-activated Response Element (PPRE) (AID 2282958); settings: HepG2 PPRE cis-element reporter, Attagene transcription factor profiling; actives raise or lower the signal
How it was run: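 HepG2 cells are transiently transfected with multiplexed cis-promoter reporter units to report endogenous PPAR activity. After 24 h dosing, reporter mRNA is read by RT-PCR and capillary electrophoresis. Fitting is bidirectional against DMSO.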

[20] = molecular target: Estrogen receptor (Homo sapiens) (UniProt P03372); assay: ATG_ERa_TRANS: Attagene TRANS-FACTORIAL HepG2 Assay for human Estrogen Receptor alpha (ERa) (AID 2282970; active means hit-call score of the fitted dose curve at least 0.9, where 1 is the maximum); settings: HepG2 Attagene TRANS ERa GAL4 reporter, mRNA
How it was run: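 Transfected HepG2 cells carrying GAL4-UAS-driven reporter units were dosed for 24 hours. Total RNA was reverse-transcribed, reporter sequences PCR-amplified, FAM-labelled, HpaI-digested and resolved by capillary electrophoresis. Increases over DMSO control defined activity.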

Measured: AC50

Steroid hormone receptor ERR1 (Homo sapiens), sequence (P11474 whole entry, looked up, the tested form may be a part): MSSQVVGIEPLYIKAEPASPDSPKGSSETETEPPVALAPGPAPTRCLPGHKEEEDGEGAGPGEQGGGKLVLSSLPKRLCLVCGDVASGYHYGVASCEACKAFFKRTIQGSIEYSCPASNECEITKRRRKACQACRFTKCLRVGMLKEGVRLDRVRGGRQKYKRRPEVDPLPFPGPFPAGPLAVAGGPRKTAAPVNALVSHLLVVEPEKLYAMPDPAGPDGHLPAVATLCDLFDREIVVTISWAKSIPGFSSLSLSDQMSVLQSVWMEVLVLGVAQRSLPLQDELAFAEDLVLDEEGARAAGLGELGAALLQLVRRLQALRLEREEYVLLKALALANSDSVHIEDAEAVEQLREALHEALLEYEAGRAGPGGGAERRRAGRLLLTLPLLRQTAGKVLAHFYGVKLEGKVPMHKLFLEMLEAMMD
Transcription factor Sp1 (Homo sapiens), sequence (P08047 whole entry, looked up): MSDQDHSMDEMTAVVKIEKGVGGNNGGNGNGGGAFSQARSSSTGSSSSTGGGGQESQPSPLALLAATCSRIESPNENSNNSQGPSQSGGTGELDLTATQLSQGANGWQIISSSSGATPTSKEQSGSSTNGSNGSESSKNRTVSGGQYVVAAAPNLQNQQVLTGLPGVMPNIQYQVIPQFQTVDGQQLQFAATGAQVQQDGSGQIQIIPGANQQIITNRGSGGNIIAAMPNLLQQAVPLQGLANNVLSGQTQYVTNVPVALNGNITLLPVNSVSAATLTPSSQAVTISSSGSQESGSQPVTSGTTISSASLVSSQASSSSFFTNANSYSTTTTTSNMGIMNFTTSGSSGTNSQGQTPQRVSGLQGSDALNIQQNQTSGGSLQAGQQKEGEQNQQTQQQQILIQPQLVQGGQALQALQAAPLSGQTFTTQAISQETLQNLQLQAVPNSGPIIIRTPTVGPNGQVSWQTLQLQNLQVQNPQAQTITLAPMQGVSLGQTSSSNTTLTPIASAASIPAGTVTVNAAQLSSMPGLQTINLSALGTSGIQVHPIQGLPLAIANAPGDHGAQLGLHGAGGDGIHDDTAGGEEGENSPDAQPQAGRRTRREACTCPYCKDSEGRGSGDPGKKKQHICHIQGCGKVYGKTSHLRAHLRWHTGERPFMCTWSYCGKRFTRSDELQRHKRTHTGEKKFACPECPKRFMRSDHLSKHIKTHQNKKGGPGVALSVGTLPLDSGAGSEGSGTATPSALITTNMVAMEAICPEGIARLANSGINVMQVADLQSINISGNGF
Signal transducer and activator of transcription 3 (Homo sapiens), sequence (P40763 whole entry, looked up): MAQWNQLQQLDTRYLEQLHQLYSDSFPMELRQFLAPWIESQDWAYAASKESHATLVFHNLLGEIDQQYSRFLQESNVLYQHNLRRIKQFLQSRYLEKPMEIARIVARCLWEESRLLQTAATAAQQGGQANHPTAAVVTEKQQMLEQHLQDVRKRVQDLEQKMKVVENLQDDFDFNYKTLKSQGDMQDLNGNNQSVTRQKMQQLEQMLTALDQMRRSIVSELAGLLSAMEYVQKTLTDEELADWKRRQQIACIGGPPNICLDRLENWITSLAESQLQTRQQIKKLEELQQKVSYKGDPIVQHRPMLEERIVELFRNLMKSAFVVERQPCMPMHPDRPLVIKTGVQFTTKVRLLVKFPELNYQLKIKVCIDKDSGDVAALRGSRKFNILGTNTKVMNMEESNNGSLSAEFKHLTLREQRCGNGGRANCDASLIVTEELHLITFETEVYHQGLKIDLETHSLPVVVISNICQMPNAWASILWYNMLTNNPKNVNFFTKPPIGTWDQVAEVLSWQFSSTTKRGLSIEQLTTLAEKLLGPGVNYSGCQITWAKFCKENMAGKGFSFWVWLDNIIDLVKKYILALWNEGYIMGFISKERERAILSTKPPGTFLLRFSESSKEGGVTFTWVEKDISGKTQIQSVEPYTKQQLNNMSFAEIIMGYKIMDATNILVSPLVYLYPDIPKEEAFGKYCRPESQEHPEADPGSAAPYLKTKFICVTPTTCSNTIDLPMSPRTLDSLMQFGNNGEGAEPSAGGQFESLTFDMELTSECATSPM
Nuclear receptor subfamily 1 group I member 3 (Homo sapiens), sequence (Q14994 whole entry, looked up, the tested form may be a part): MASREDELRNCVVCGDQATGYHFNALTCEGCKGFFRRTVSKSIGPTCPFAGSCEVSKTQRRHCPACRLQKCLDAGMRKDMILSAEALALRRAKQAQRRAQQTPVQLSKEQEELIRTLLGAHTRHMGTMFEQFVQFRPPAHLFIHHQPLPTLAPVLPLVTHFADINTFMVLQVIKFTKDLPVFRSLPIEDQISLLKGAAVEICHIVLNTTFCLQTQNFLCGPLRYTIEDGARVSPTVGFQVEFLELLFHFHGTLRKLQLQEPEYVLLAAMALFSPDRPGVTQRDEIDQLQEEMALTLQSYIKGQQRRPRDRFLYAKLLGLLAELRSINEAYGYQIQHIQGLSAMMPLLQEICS
X-box-binding protein 1 (Homo sapiens), sequence (P17861 whole entry, looked up, the tested form may be a part): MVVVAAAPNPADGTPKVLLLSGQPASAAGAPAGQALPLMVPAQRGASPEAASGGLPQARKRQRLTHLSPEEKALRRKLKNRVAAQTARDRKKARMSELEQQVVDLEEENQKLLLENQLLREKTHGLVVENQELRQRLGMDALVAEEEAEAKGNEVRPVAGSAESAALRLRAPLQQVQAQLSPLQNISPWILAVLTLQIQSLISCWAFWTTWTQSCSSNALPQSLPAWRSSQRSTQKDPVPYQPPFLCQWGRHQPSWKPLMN
Estrogen-related receptor gamma (Homo sapiens), sequence (P62508 whole entry, looked up, the tested form may be a part): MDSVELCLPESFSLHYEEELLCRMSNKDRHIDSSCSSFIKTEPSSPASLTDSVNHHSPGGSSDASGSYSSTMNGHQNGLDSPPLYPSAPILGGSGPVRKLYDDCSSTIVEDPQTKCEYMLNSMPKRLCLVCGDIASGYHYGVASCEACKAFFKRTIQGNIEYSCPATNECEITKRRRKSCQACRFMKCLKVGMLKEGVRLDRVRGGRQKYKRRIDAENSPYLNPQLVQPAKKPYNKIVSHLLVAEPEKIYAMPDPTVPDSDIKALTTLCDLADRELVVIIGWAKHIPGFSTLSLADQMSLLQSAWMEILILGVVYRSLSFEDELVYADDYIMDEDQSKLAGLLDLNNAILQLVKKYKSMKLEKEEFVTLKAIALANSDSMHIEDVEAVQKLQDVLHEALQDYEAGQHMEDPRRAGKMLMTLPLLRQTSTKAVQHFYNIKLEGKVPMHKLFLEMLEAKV
Paired box protein Pax-6 (Homo sapiens), sequence (P26367 whole entry, looked up): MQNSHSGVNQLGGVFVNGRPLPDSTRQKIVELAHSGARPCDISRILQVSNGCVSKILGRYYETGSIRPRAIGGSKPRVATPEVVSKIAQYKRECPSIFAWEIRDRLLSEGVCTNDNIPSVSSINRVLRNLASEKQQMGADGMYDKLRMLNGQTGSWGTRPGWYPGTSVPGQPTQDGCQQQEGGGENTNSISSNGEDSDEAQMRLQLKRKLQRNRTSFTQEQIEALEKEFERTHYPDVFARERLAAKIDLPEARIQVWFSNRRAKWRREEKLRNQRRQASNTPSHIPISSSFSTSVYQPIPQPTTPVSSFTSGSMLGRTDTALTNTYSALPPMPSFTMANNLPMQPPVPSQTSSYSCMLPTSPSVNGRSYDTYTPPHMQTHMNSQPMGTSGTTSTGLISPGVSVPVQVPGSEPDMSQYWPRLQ
Estrogen receptor (Homo sapiens), sequence (P03372 whole entry, looked up, the tested form may be a part): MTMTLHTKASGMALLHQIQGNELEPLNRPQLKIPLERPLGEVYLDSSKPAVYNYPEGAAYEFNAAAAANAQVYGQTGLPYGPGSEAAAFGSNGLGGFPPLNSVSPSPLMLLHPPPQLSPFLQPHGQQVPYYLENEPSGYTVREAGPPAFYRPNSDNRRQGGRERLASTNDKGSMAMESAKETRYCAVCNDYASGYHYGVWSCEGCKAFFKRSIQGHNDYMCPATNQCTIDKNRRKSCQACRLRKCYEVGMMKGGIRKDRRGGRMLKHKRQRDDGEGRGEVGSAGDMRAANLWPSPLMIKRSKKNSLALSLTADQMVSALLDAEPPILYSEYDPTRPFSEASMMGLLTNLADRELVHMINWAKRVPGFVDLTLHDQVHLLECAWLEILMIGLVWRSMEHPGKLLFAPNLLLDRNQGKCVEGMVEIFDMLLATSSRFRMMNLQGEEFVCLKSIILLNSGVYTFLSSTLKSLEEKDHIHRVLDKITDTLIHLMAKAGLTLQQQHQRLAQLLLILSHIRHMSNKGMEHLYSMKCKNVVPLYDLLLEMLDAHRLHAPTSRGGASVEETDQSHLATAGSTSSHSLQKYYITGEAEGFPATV

CC/C=C\CC/C=C/CO
inactive: [1] | [3] | [4] | [5] | [6] | [7] | [8] | [9] | [10] | [11] | [12] | [13] | [14] | [15]
active: [2] 27.3 µM

COc1ccc(COC(C)=O)cc1
inactive: [1] | [2] | [16] | [3] | [4] | [6] | [8] | [9] | [10] | [17] | [11] | [18] | [12] | [13] | [15]

[O-]n1ccccc1=S.[O-]n1ccccc1=S.[Zn+2]
inactive: [1] | [2] | [16] | [3] | [5] | [6] | [7] | [8] | [9] | [10] | [17] | [12] | [14]

COC(=O)c1ccc(OC)cc1
inactive: [1] | [2] | [3] | [4] | [5] | [6] | [9] | [10] | [17] | [11] | [18] | [12] | [13] | [15]

Cc1c(OCC(F)(F)F)ccnc1CS(=O)c1nc2ccccc2[nH]1 (centres undefined)
inactive: [3] | [5] | [6] | [9] | [10] | [12]
active: [1] 43.5 µM | [16] 19.8 µM | [7] 37.3 µM | [8] 57.7 µM

CC(C)(C)CC(C)(C)c1ccc(OCCOCC[N+](C)(C)Cc2ccccc2)cc1
active: [5] 8.35 µM | [8] 12 µM
inactive: [1] | [19] | [3] | [6] | [7] | [9] | [10] | [17] | [20] | [18] | [12] | [13] | [14] | [15]

COC(=O)Nc1ccc(Cl)c(Cl)c1
inactive: [1] | [19] | [16] | [3] | [4] | [5] | [6] | [7] | [9] | [10]
active: [8] 26.4 µM | [17] 43.7 µM | [12] 26.7 µM

Cc1[nH]c(=O)c(C#N)cc1-c1ccncc1
inactive: [1] | [16] | [3] | [4] | [5] | [6] | [7] | [8] | [9] | [10] | [20] | [12]

CCC1(c2ccccc2)C(=O)NCNC1=O
inactive: [1] | [3] | [4] | [5] | [6] | [7] | [8] | [9] | [10] | [17] | [12]
